Source: PubChem
KinaseGlo FLuc: blocks Kinase-Glo luciferase, a counter-screen artifact; Q27757; Kinase-Glo luciferase, ATP luminescence, 8 min; Potency, µM (series often up to 38.3 µM), for the others: at the top dose activity change, negative = inhibition, usual class: inhibitors; 200,000 compounds, 0.28% hits; AID 1379; also: % is scaled to controls: 0 for no effect and ±100 for the full control effect; nearly all actives have a fitted effect of over 60% in size
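Luminescence was the read-out, taken after 8-minute incubation at ambient temperature. Luciferase turned over luciferin with 10 uM ATP in imidazole pH 7.2 buffer containing KCl, MgCl2, Tween 20 and BSA.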
Rab9 promoter act: activators of Rab9 promoter. Huh7 Rab9 promoter-luciferase reporter, luminescence, 24 h. Potency, µM (highest dose often 9.22 µM), inactives show top-dose activation, negative = inhibition, usual class: activators. 320,000 compounds, 2.8% hits. AID 485297; also: % of control where 0% means no effect; nearly all actives have a fitted effect of over 60% in size
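Using Huh7 cells stably transfected with Rab9 promoter–luciferase, compounds were incubated 24 h at 37 °C, 5% CO2; luciferase luminescence was read 10 min after reagent addition.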
ELG1 genotox: induces genotoxicity in HEK293T cells with luciferase-tagged ELG1 | HEK293T ELG1-luciferase reporter, luminescence, 16 h | Potency, µM (series often up to 46 µM), without a hit: at the highest dose activity change, positive = activation, hits mostly activators | 330,000 compounds, 1.3% hits; also: % of control where 0% means no effect; nearly all actives have a fitted effect of over 60% in size
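HEK293T cells expressing luciferase-tagged ELG1 were exposed to compound or DMSO vehicle for 16 hr at 37 °C and 5% CO2. Luciferase activity was then measured with ONE-Glo after 30 min at room temperature.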
FLuc modulator: counter-screen for miR-21 project: firefly luciferase inhibitors or activators | Potency, µM (titrated, usually from 57.5 µM), for inactives: at the top dose activity change, negative = inhibition, usual class: inhibitors | P08659 | purified FLuc, Km substrates, luminescence inhibition | 360,000 compounds, 6.9% hits | AID 588342;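 also: plate controls were vehicle for no effect and reference inhibitor for full effect; nearly all actives have a fitted effect of over 55% in size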
Target sequence (P08659 whole entry, looked up): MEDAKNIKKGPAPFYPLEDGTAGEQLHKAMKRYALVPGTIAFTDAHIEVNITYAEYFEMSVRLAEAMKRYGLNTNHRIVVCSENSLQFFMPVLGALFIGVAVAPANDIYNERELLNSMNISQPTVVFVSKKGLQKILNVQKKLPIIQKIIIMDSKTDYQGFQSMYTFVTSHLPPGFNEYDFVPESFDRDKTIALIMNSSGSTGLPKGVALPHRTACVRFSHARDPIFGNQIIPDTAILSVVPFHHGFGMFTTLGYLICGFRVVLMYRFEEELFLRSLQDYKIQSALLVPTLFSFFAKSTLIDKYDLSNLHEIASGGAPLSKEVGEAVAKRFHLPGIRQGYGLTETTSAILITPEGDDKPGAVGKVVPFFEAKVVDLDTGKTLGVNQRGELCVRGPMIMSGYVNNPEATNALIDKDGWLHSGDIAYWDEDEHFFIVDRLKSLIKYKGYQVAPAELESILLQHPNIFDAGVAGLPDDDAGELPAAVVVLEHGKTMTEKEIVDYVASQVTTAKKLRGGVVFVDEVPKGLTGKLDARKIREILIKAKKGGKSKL
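Biochemical qHTS of compounds, final roughly 60 µM downward over six points, against 10 nM purified firefly luciferase using Km concentrations of substrates (10 uM D-luciferin, 10 uM ATP) in Tris acetate pH 7.5 buffer; luminescence output.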
SMN2 splice up: enhancers of SMN2 splice variant expression; HEK293 SMN2-luciferase splicing reporter, luminescence, 30-36 h; Potency, µM (doses to about 46.1 µM), without a hit: top-dose activity change, positive = activation, most hits filed as activators; 210,000 compounds, 2.8% hits; AID 1458; also: % of control where 0% means no effect; nearly all actives have a fitted effect of over 55% in size
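qHTS luciferase splicing reporter: luminescence rises when SMN2 exon 7 is included in transfected HEK293 cells. Compound exposure lasted 30-36 h at 37C, with 4.5 mM final sodium butyrate as control, followed by a ONE-Glo read.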
NPC1 prom act: NPC1 promoter activation; Huh7 NPC1 promoter luciferase reporter, 24 h; Potency, µM (highest dose often 9.22 µM), for the others: at the top dose activation, most hits filed as activators; 320,000 compounds, 2.4% hits; AID 485313; also: % of control where 0% means no effect; nearly all actives have a fitted effect of over 60% in size
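Stably transfected Huh7 (NPC1 promoter→luciferase), 1500 cells/well in Opti-MEM + 10% FBS, 2 h settle, then compound 24 h at 37 °C. Luminescence after 10 min with Amplite reagent.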
Starred values were filed as active, the others as inactive; ? = inconclusive; . = no result shown; [ ] = dose if it differs, or a comment. Shown are actives, neighbours in structure and some others; about 7.5% of the full set was active somewhere. Calls follow the shape of the dose curve; as a rule, active = well fitted curve in the direction sought with a large enough effect; inconclusive = small, poorly fitted or top-dose-only effect, or another doubt; inactive = no such curve, though single readings can be large; an effect the other way counts as inactive or inconclusive. Potency is read from the fitted curve at half-maximal effect.

SMILES	KinaseGlo FLuc	Rab9 promoter act	ELG1 genotox	FLuc modulator	SMN2 splice up	NPC1 prom act
Cc1ccc(C(=O)NCc2ccc3c(c2)CCO3)cc1C	.	?	16%	?	.	27%
Brc1ccc(C2Nc3cccc4cccc(c34)N2)s1	-6%	?	0%	?	14%[1.84 µM]	20%
COc1ccc(OCc2nc3ccccc3n2Cc2ccc(C(C)(C)C)cc2)cc1	.	.	.	9.5µM*	11µM*	.
O=C(/C=C/c1ccccc1O)c1ccco1	.	7%	?	17µM*	.	-7%
Cc1ccc2nc(-c3cccc(NC(=O)c4cccc5c(Cl)cccc45)c3)oc2c1	.	.	.	2.4µM*	11%	.
C/C(=N\OC(=O)c1ccc(C)cc1)c1sc(C)nc1C	-10%	-2%	0%	2.7µM*	-10%	-4%
CN(C)/C=C1\C(=O)N(c2ccc(Cl)cc2)CS1(=O)=O	-9%	?	?	17µM*	29%	3.2µM*
O=C(O)c1ccc(COc2ccc(Cl)cc2)o1	1%	23%	?	27µM*	11µM*	30%
COC(=O)N/N=C(\C)c1ccc(C)c([N+](=O)[O-])c1	-13%	0%	7%	?	?	0%
O=c1nc2c(-c3cccc(Br)c3)n[nH]n2c2ccccc12	.	3.5µM*	?	4.8µM*	.	?
O=C(Nc1cccc(Cl)c1)N1CCc2ccccc2C1	.	3.2µM*	?	9.5µM*	.	2.8µM*
O=C(O)c1ccc2nc(CO)[nH]c2c1	-4%	0%	?	?	-12%	1%
Cn1c(=O)[nH]c(=O)c2c1nc(SCC(O)CCl)n2Cc1ccccc1 (stereo not given)	.	5%	?	-9%	.	-1%
c1ccc2[nH]c(NN=C3CCCCCC3)nc2c1	?	3.5µM*	?	3.4µM*	11µM*	10%
COc1ccc(-c2nc(Cn3c(SCc4cccc(Cl)c4)nc4ccncc43)c(C)o2)cc1	.	.	.	-3%	18%	.
O=c1c(-c2ccccc2)c(O)nc(SCCN2CCOCC2)n1-c1ccccc1	-5%	-2%	1%	5%	20%	2%
COc1ccc2nc(N3CCN(C(=O)C4COc5ccccc5O4)CC3)sc2c1 (stereo not given)	.	2µM*	9%	6µM*	.	2.8µM*
CC(C)(C)c1cc(NC(=O)CSc2nncs2)n(-c2ccccc2)n1	-2%	0%	-3%	1%	-12%	1%
CCCCC[C@H](O)CC[C@H]1[C@H](O)CC(=O)[C@@H]1CCCCCCC(=O)O	2%	.	.	.	10%	.
CC(NC(=O)CCCC1=NS(=O)(=O)c2ccccc2N1)c1ccccc1 (stereo not given)	.	.	.	-2%	.	.
COc1ccc2c(c1)oc(=O)c1cc(OC)ccc12	.	2.5µM*	10µM*	3µM*	.	2.5µM*
O=S(=O)(N/N=C\c1ccc(-c2ccccc2Cl)o1)c1ccccc1	6%	-3%	-2%	-7%	-53%	2%
O=C(CC1S/C(=N/N=C2CCCCCC2)NC1=O)Nc1ccc(Br)cc1F (stereo not given)	.	-6%	-12%	5%	.	1%
O=C(NC1=NCCS1)c1sc2cc(F)ccc2c1Cl	-2%	2.2µM*	?	2.4µM*	7.1µM*	5µM*
Cc1nc2cc(-c3ccc(F)cc3)[nH]n2c(=O)c1C	.	?	16µM*	8.5µM*	.	2µM*
SMILES	KinaseGlo FLuc	Rab9 promoter act	ELG1 genotox	FLuc modulator	SMN2 splice up	NPC1 prom act
Cc1ccsc1/C=N/NC(=O)C(O)c1ccccc1 (stereo not given)	.	6%	0%	-4%	.	-2%
O=c1[nH]c2ccc(NS(=O)(=O)c3ccc(F)cc3)cc2s1	.	.	.	-9%	.	.
CCOC(=O)CSc1nc(-c2ccccc2)ns1	0%	2%	1%	15µM*	9%	-3%
CCc1ccccc1NC(=O)Cn1nc2c3cc(F)ccc3n(Cc3cccc(C)c3)cc-2c1=O	.	.	.	-2%	.	.
O=c1cc(-c2ccccc2Cl)oc2cc(O)cc(O)c12	0%	12%	5%	27µM*	-5%	7%
O=C(Nc1ccccc1)Nc1cccc2cccnc12	-7%	23%	6.3µM*	6µM*	14µM*	3%
COc1cc(SC)ccc1C(=O)Nc1ccccn1	.	0.79µM*	?	0.48µM*	.	0.79µM*
COc1cccc(-c2cc(C(=O)NCc3ccco3)c3ccccc3n2)c1	.	1%	-11%	21µM*	.	9%
O=C(c1ccccc1)c1c[nH]c2cc3c(cc2c1=O)OCO3	-2%	1%	6%	0%	17%	-7%
Cc1ccc(-n2nnnc2CNC(=O)c2ccc3c(c2)OCO3)cc1C	.	4%	-3%	3%	.	-7%
O=C(O)c1ccc(N/N=C/c2ccc(OC(=O)c3ccccc3Cl)cc2)cc1	2%	?	?	1.9µM*	-28%	?
COc1ccccc1OCC(=O)NCCSCc1cccc(Cl)c1	-1%	2%	-3%	-2%	18%	-1%
COc1ccc(C2NC(=O)C(C#N)=C(S)N2c2cccc(C)c2)cc1OC (stereo not given)	0%	-8%	-2%	?	-3%	-9%
Cc1cccc2c3nc4ccccc4nc3n(C)c12	.	4.5µM*	5%	2.4µM*	.	1.4µM*
O=C(Nc1nccs1)c1c(O)c2c([nH]c1=O)CCCC2	.	2.2µM*	8%	?	.	?
COc1cc(C(=O)COC(=O)c2ccco2)cc(OC)c1OC	.	.	11%	.	.	.
COCCCNC(=O)c1sc2nc(C)c(C(=O)Nc3ccc(C)cc3C)c(-c3ccccc3Cl)c2c1N	.	.	.	-19%	-12%	.
CCOc1ccccc1NC(=O)CN1C(=O)COc2ccc(S(=O)(=O)NC3CCCC3)cc21	.	.	.	-6%	.	.
COc1cccc(CNc2ccc(F)c(Cl)c2)c1OC	3%	2%	2%	0%	-28%	0%
COc1ccccc1C1NC(=O)c2n[nH]c(-c3cccs3)c21 (stereo not given)	.	.	.	-13%	-4%	.
CC1CCc2c(nc3sc4c(c3c2N)CCCC4)C1 (stereo not given)	-14%	?	2%	4.8µM*	?	?
CC(C)OC(=O)c1ccc(NC(=O)CSc2nc3ncccc3[nH]2)cc1	-1%	13%	1%	17µM*	-19%	1%
CN=C1S/C(=C\c2ccc(N3CCCC3)c(F)c2)C(=O)N1C	1%	?	?	4.8µM*	?	27%
CC(=O)Nc1ccccc1OCc1cnc(Cl)s1	4%	0%	2%	3%	0%	-7%
CCOc1ccc(S(=O)(=O)n2nnc3ccccc32)cc1C	-6%	-2%	3%	2%	-11%	-1%
